{
  "source": "PubChem BioAssay (EPA / NIEHS)",
  "note": "Activity calls are given as the source filed them. How the source made its calls: active means hit-call score of the fitted dose curve at least 0.9, where 1 is the maximum; inactive means score below 0.9.",
  "data": [
    {"read-out": "UDP glucuronosyltransferase (UGT1A6), UGT1A6 (gene 54578)", "experiment": "LTEA_HepaRG_UGT1A6: Life Technologies and Expression Analysis (LTEA) Assay for UDP glucuronosyltransferase (UGT1A6) using HepaRG (AID 2283539)", "settings": "mRNA level, 48 h; actives raise or lower the signal", "method": "LTEA_HepaRG is a cell based, multiplexed-readout assay that uses HepaRG, a human liver cell line, with measurements taken at 48 hours after chemical dosing on a 96-well plate.LTEA_HepaRG_UGT1A6 is one of 102 assay component(s) measured in the LTEA HepaRG cell culture assay. It is a marker of NR mediated metabolism.Data from the assay component LTEA_HepaRG_UGT1A6 was analyzed into 1 endpoint. This assay endpoint, LTEA_HepaRG_UGT1A6, was analyzed with bidirectional fitting relative to DMSO as the negative control and baseline of activity. Using a type of inducible reporter, measures of mRNA induction for gain or loss-of-signal activity can be used to understand regulation of transcription factor activity. To generalize the intended target to other relatable targets, this assay endpoint is annotated to the transferase intended target family, where the subfamily is glucuronosyltransferase.\nA total of 1060 chemcials from the ToxCast library were tested in eight-point concentration-response experiments. Cell culture and cytotoxicity assays were conducted at Thermo Fisher Scientific's Custom Services facility (Madison, WI). A single lot of human HepaRG cells (Thermo Fisher Scientific, Frederick, MD) was used for the cell culture experiments. 96-well format collagen type I coated plates of human HepaRG cells were prepared using established methods. Briefly, cryopreserved HepaRG cells were thawed, plated at a density of approximately 100,000 cells/well in HepaRG Thaw, Plate, and General Purpose media (HPRG770, Thermo Fisher Scientific), and incubated for 48 hours. 0.5% DMSO was selected as vehicle control to balance the requisite need of DMSO in HepaRG cultures to maintain differentiation (for example, baseline metabolism, proportions of hepatocytes vs. cholangiocytes), while enabling further hepatic receptor pathway activation (for example, PXR and CAR) in response to chemical exposure. 48 hours after plating, the culture medium was replaced with HepaRG Serum-Free Incudtion Media. Cells were exposed to each test chemical in duplicate and maintained in CO2 incubators for another 48 hours. Chemical plates were thawed to room temperature and 200x concentrations of treatment groups were prepared. 8-point conentration-reponse curves were made with the highest exposure at 100 uM, followed by half-log dilutions, all in 0.5% DMSO. Each test plate contained variouse controls, induction positive controls (1mM phenobarbital), cytotoxicity positive controls ([…] aflatoxin B1), vehicle controls (0.5% DMSO), and total lysis controls (0.5% DMSO). Cell morphology images were taken using an Essen IncuCyte FLR automated microscope, with six 96-well plates imaged in about 24 minutes. Images were captured and exported and JPEG files. Spent culture media was transfered to black-well plates for the LDH assay, and remaining media was sorted at -80 C for later use. Cells were treated with RLT buffer and frozen until shipped for gene expression analysis. Total RNA was isolated from the cell suspension in 75 uL of Buffer RLT (Qiagen, Germantown, MD 20874) by Quintiles/Expression Analysis (Durham, NC) using a custom isolation procedure. Total RNA from each plate well was transferred to a preamplification plate. Fluidigm's 96.96 Dynamic ArrayTM (Fluidigm, Amsterdam, the Netherlands) technology was used for gene expression analyses by quantitative reverse transcription polymerase chain reaction (qRT-PCR, performed by Quintiles/Expression Analysis, Durham, NC)89. Standard TaqManTM Assays (Applied Biosystems/ThermoFisher Scientific, Foster City, CA) were used to assess the expression of 93 genes selected based on their selectivity and sensitivity to important hepatic receptors known to be modulated by environmental chemicals; importance in human hepatocyte functionality; and hepatotoxicity. […]", "values": [
      {"smiles": "COc1ccccc1N", "outcome": "inactive"},
      {"smiles": "Oc1c(Cl)cc(Cl)cc1Cl", "outcome": "inactive"},
      {"smiles": "CCCCCCCCCCCCc1cccc(S(=O)(=O)O)c1", "outcome": "inactive"},
      {"smiles": "Oc1cc(Cl)c(Cl)cc1Cl", "outcome": "inactive"},
      {"smiles": "O=C(N[C@H]1CN2CCC1CC2)c1ccc2c(c1)OCCO2", "outcome": "inactive"},
      {"smiles": "Clc1cccc(Cl)c1", "outcome": "inactive"},
      {"smiles": "Clc1cccc(Cl)c1Cl", "outcome": "inactive"},
      {"smiles": "O=C(O)C1(c2ccc3c(c2)OC[C@H](Cc2ccc(-c4ccccc4)cc2)[C@H]3O)CCCC1", "outcome": "inactive"},
      {"smiles": "OCCN(CCO)CCO", "outcome": "inactive"},
      {"smiles": "Cc1cc(C)cc(C)c1", "outcome": "inactive"},
      {"smiles": "CN(C)C(=S)S", "outcome": "inactive"},
      {"smiles": "N#Cc1cccnc1", "outcome": "inactive"},
      {"smiles": "CC(C)(C)c1ccccc1O", "outcome": "inactive"},
      {"smiles": "CC(C)O.CC(C)O.OCCN(CCO)CCO.OCCN(CCO)CCO.[Ti]", "outcome": "inactive"}
    ]}
  ]
}
